As usually defined, the AC50 is the concentration at which the activity in the assay is half-maximal.

Drawing on PubChem BioAssay (EPA / NIEHS), this text covers outcome and AC50 for seven compounds.

Inconclusive results are not listed. Active and inactive are the calls of the source. The calls were made as follows, unless noted: active = hit-call score of the fitted dose curve at least 0.9, where 1 is the maximum; inactive = score below 0.9.

Assay [1] in a line: ATG_NFI_CIS: Attagene CIS-FACTORIAL HepG2 Assay for human Nuclear Factor I (NFI) (AID 2282989). Particulars: HepG2 cis-regulatory reporter, NFI response element transcription; actives raise or lower the signal. In outline:
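Read-out: reporter mRNA via RT-PCR plus capillary electrophoresis with fluorescence detection. Transiently transfected HepG2 (endogenous TF activity on cis promoters), 24 h compound exposure; gain or loss of signal fitted against DMSO.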

Assay [2] addresses Myc proto-oncogene protein (Homo sapiens) (UniProt P01106). Put plainly: ATG_Myc_CIS: Attagene CIS-FACTORIAL HepG2 Assay for human Myelocytomatosis (Myc) Proto-Oncogene Transcription Factor (AID 2282990). Particulars: HepG2, Attagene cis-reporter transcription factor activity; actives raise or lower the signal. The method in brief:
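Multiplexed cis-reporter transcription in HepG2 cells after 24 h chemical treatment. Reporter mRNA measured by RT-PCR and capillary electrophoresis fluorescence; activity fitted bidirectionally against DMSO control.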

Assay [3] in a line: ATG_NRF2_ARE_CIS: Attagene CIS-FACTORIAL HepG2 Assay for human Nuclear Factor Erythroid 2 Related Factor 2 (NFR2) response to Antioxidant Response Elements (ARE) (AID 2282992). Particulars: HepG2 Attagene ARE/NRF2 reporter, transcription factor activity; actives raise or lower the signal. In outline: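 Endogenous transcription factor activity in human liver HepG2 cells is tracked via a cis-element-driven reporter within a multiplexed set. mRNA induction is read by RT-PCR and capillary electrophoresis after 24 h, with DMSO as baseline.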

Assay [4] is described as follows: ATG_Oct_MLP_CIS: Attagene CIS-FACTORIAL HepG2 Assay for human Octamer-Binding Transcription Factor (Oct) (AID 2282993). Particulars: HepG2 Attagene cis-factorial Oct reporter, mRNA; actives raise or lower the signal. In outline: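 Read-out: reporter mRNA via RT-PCR plus capillary electrophoresis of 6-FAM-labelled fragments. Transiently transfected HepG2, 24 h exposure, endogenous TF activity on cis elements. Gain or loss of signal fitted relative to DMSO.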

For assay [5], the target named is Cellular tumor antigen p53 (Homo sapiens) (UniProt P04637). Put plainly: ATG_p53_CIS: Attagene CIS-FACTORIAL HepG2 Assay for human p53 Transcription Factor (AID 2282994). Particulars: HepG2 p53 cis-element reporter, Attagene mRNA; actives raise or lower the signal. In outline:
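Steps: transfect HepG2 with multiplexed cis reporter constructs; dose chemicals 24 h; extract RNA, reverse-transcribe, PCR-amplify reporter sequences; FAM-label, HpaI-digest, resolve fragments by CE. Activity fitted both directions relative to DMSO.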

Assay [6] is described as follows: BSK_3C_TissueFactor: BioMAP Diversity Plus: 3C Assay for Tissue Factor Biomarker Activity (AID 2282997). Particulars: BioMAP 3C HUVEC, tissue factor biomarker readout; actives raise or lower the signal. The method in brief:
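Tissue factor on primary human umbilical vein endothelium was read by ELISA 24 h after dosing, gain or loss relative to DMSO. Cytotoxicity ran alongside via SRB (0.1%, TCA-fixed, 560 nm).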

Assay [7] in a line: BSK_3C_uPAR: BioMAP Diversity Plus: 3C Assay for Urokinase-type plasminogen activator receptor (uPAR) Biomarker Activity (AID 2282998). Particulars: BioMAP 3C HUVEC, uPAR biomarker ELISA; actives raise or lower the signal. The method in brief:
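HUVEC primary cells; 24 h post-dose; uPAR by ELISA; gain or loss of signal fitted bidirectionally vs DMSO baseline.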
(ELISA stands for enzyme-linked immunosorbent assay.)

The nature of assay [8]: BSK_3C_VCAM1: BioMAP Diversity Plus: 3C Assay for Vascular cell adhesion molecule 1 (VCAM1) Biomarker Activity (AID 2282999). Particulars: BioMAP 3C HUVEC, VCAM1 ELISA, cytokine-stimulated; actives raise or lower the signal. The method in brief:
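Vascular primary endothelium (human umbilical vein) was exposed to chemicals and assayed 24 h later. VCAM-1 levels came from ELISA, with DMSO serving as baseline for bidirectional fitting.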

A short description of assay [9]: BSK_4H_Eotaxin3: BioMAP Diversity Plus: 4H Assay for Eotaxin 3 Biomarker Activity (AID 2283000).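 As to outcome: CCL26 protein level quantified by ELISA in parallel with SRB cytotoxicity check.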 Particulars: primary human endothelial cells (HUVEC); actives raise or lower the signal. The method in brief:
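Human umbilical vein endothelial cells (BSK_4H system) dosed with test chemical; Eotaxin-3 (CCL26) measured by ELISA 24 h after dosing. Bidirectional curve fitting relative to DMSO negative control as baseline.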

For assay [10], the target named is human Peroxisome Proliferator-activated Receptor alpha (PPARa), PPARA (gene 5465) (UniProt Q07869). Put plainly: ATG_PPARa_TRANS: Attagene TRANS-FACTORIAL HepG2 Assay for human Peroxisome Proliferator-activated Receptor alpha (PPARa) (AID 2283001; active = hit-call score of the fitted dose curve at least 0.9, where 1 is the maximum;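 as to AC50: potency for gain of reporter signal over DMSO so agonist or activator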). In outline:
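Exposure: 24 h, transiently transfected HepG2 cells. Endpoint: GAL4-UAS reporter mRNA, RT-PCR with capillary electrophoresis fluorescence. Baseline: DMSO; increases fitted.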

Read-out in assay [11]: Intercellular Adhesion Molecule 1 (ICAM1), ICAM1 (gene 3383)
Put plainly: BSK_3C_ICAM1: BioMAP Diversity Plus: 3C Assay for Intercellular Adhesion Molecule 1 (ICAM1) Biomarker Activity (AID 2283003). Particulars: primary human endothelial cells (HUVEC); actives raise or lower the signal. The method in brief: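 ELISA read-out of ICAM-1; HUVEC (primary human), 3C system, 24 h post-dosing; bidirectional fit vs DMSO baseline.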

Assay [12] concerns the target Retinoic acid receptor alpha (Homo sapiens) (UniProt P10276). Put plainly: ATG_RARa_TRANS: Attagene TRANS-FACTORIAL HepG2 Assay for human Retinoic Acid Receptor alpha (RARa) (AID 2283005; active = hit-call score of the fitted dose curve at least 0.9, where 1 is the maximum). In outline: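 HepG2 cells transiently transfected with multiple reporter units expressing chimeric RARα-GAL4 fusion, with GAL4-UAS-driven reporters. After 24 h compound exposure, reporter mRNA induction quantified by RT-PCR and capillary electrophoresis with fluorescent labeling; gain-of-signal fitted relative to DMSO control.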

Assay [13] in a line: BSK_3C_Proliferation: Cell Proliferation Assessment in the BioMAP Diversity Plus: 3C Assay (AID 2283006).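 As to AC50: potency may reflect either rise or fall in cell number versus DMSO.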 Particulars: primary human endothelial cells (HUVEC). The method in brief: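 HUVEC, sub-confluent; 48 h chemical exposure; 10% TCA fix, 0.1% SRB stain, A560 total protein. Gain or loss of signal fitted both directions vs DMSO control.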
Assay [14] concerns the target Peroxisome proliferator-activated receptor gamma (Homo sapiens) (UniProt P37231). Put plainly: ATG_PPARg_TRANS: Attagene TRANS-FACTORIAL HepG2 Assay for human Peroxisome Proliferator-activated Receptor-gamma (PPARg) (AID 2283007; active = hit-call score of the fitted dose curve at least 0.9, where 1 is the maximum). The method in brief:
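Human hepatoma HepG2, transient MRTU transfection, 24 h treatment. mRNA reporter signal by RT-PCR plus capillary electrophoresis, fluorescence detection; fitted for increase over DMSO negative control.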

Assay [15] concerns the target human RAR-related Orphan Receptor beta (RORb), RORB (gene 6096) (UniProt Q92753). Put plainly: ATG_RORb_TRANS: Attagene TRANS-FACTORIAL HepG2 Assay for human RAR-related Orphan Receptor beta (RORb) (AID 2283010; active = hit-call score of the fitted dose curve at least 0.9, where 1 is the maximum). The method in brief:
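HepG2, transient MRTU transfection (GAL4-UAS reporters, exogenous NR-Gal4 chimeras); 24 h compound exposure; total RNA → RT-PCR → 6-FAM primer extension → HpaI digest → CE fluorescence. Positive direction vs DMSO baseline.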

The nature of assay [16]: ATG_NF_kB_CIS: Attagene CIS-FACTORIAL HepG2 Assay for human Nuclear Factor Kappa B (NF-kB) (AID 2282991). Particulars: HepG2 Attagene cis-factorial NF-kB reporter mRNA; actives raise or lower the signal. The method in brief: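 Multiplexed cis-reporter assay in transiently transfected HepG2. 24 h treatment; RNA isolated, RT-PCR, labelled fragments resolved by CE. DMSO baseline.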

Assay [17] has as its target human Peroxisome Proliferator-activated Receptor delta (PPARd), PPARD (gene 5467) (UniProt Q03181). Put plainly: ATG_PPARd_TRANS: Attagene TRANS-FACTORIAL HepG2 Assay for human Peroxisome Proliferator-activated Receptor delta (PPARd) (AID 2283002; active = hit-call score of the fitted dose curve at least 0.9, where 1 is the maximum). The method in brief:
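Multiplexed trans-activation format: HepG2 liver cells expressing exogenous NR-Gal4 chimeras and GAL4-UAS reporters were exposed for 24 h. Reporter mRNA was detected by RT-PCR with capillary electrophoresis fluorescence; activity fitted as gain of signal relative to DMSO.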

Assay [18] has as its target Nuclear receptor subfamily 1 group I member 2 (Homo sapiens) (UniProt O75469). Put plainly: ATG_PXR_TRANS: Attagene TRANS-FACTORIAL HepG2 Assay for human Pregnane X Receptor (PXR) (AID 2283008; active = hit-call score of the fitted dose curve at least 0.9, where 1 is the maximum). The method in brief: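 HepG2 transfected (FuGene 6) with GAL4-UAS reporter units + PXR-Gal4 chimera; dosed 24 h. Total RNA → oligo(dT) RT → PCR → 6-FAM primer extension → HpaI cut → CE. Gain-of-signal vs DMSO.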

Assay [19] has as its target human Retinoic Acid Receptor beta (RARb), RARB (gene 5915) (UniProt P10826). Put plainly: ATG_RARb_TRANS: Attagene TRANS-FACTORIAL HepG2 Assay for human Retinoic Acid Receptor beta (AID 2283004; active = hit-call score of the fitted dose curve at least 0.9, where 1 is the maximum). The method in brief: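 Induction of reporter mRNA from a chimeric RARb-Gal4 construct was measured by RT-PCR, FAM labelling, HpaI digestion and capillary electrophoresis. Measurements followed 24 h compound treatment of transiently transfected human HepG2 liver cells, with DMSO as baseline.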

Sequence of human RAR-related Orphan Receptor beta (RORb), RORB (gene 6096) (Q92753 whole entry, looked up, the tested form may be a part): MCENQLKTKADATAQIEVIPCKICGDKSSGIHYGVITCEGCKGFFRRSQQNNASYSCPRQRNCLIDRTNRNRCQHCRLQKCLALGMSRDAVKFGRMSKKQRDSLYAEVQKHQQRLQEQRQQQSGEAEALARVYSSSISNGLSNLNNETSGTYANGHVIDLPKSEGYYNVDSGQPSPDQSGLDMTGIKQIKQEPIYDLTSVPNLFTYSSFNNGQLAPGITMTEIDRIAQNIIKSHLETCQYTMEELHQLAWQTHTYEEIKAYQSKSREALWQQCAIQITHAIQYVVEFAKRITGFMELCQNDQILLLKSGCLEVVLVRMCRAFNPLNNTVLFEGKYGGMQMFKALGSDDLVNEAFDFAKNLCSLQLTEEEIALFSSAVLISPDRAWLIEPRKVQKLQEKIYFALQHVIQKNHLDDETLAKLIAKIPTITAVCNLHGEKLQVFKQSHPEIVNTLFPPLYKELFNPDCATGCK
Sequence of Myc proto-oncogene protein (Homo sapiens) (P01106 whole entry, looked up): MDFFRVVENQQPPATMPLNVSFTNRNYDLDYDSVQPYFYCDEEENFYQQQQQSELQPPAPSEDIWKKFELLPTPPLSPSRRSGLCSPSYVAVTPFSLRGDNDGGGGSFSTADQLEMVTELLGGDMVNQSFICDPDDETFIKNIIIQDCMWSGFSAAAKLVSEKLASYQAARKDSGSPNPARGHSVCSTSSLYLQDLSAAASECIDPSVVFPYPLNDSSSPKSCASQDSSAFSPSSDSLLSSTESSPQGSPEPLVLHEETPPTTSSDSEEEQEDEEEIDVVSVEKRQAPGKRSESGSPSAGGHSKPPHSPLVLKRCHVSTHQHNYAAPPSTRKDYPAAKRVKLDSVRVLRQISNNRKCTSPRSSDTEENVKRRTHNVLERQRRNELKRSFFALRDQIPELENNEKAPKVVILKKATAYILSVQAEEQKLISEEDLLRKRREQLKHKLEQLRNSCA
Sequence of Peroxisome proliferator-activated receptor gamma (Homo sapiens) (P37231 whole entry, looked up): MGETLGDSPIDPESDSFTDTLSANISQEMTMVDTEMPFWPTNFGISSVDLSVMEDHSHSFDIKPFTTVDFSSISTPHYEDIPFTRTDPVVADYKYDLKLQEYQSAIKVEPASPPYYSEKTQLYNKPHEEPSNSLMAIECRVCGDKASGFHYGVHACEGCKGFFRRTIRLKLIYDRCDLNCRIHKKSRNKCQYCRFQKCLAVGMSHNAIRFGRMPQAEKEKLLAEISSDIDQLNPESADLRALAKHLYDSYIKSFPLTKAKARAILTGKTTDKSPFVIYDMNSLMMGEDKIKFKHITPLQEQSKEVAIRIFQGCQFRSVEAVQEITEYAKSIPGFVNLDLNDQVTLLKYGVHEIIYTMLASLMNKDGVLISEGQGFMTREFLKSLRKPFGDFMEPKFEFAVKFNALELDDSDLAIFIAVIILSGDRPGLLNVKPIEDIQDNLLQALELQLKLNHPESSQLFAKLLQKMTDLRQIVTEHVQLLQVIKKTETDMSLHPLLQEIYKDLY
Sequence of Cellular tumor antigen p53 (Homo sapiens) (P04637 whole entry, looked up, the tested form may be a part): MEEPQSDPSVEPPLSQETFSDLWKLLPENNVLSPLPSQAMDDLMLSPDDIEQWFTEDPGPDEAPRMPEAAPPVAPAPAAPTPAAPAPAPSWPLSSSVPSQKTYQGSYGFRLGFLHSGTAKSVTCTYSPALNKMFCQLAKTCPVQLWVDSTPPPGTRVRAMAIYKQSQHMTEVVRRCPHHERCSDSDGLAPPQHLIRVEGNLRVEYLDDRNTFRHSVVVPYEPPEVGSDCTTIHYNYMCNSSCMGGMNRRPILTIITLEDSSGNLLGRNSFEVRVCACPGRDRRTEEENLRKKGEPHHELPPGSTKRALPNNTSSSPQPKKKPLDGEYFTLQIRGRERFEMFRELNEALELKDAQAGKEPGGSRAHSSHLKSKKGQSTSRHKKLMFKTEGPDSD
Sequence of human Peroxisome Proliferator-activated Receptor alpha (PPARa), PPARA (gene 5465) (Q07869 whole entry, looked up, the tested form may be a part): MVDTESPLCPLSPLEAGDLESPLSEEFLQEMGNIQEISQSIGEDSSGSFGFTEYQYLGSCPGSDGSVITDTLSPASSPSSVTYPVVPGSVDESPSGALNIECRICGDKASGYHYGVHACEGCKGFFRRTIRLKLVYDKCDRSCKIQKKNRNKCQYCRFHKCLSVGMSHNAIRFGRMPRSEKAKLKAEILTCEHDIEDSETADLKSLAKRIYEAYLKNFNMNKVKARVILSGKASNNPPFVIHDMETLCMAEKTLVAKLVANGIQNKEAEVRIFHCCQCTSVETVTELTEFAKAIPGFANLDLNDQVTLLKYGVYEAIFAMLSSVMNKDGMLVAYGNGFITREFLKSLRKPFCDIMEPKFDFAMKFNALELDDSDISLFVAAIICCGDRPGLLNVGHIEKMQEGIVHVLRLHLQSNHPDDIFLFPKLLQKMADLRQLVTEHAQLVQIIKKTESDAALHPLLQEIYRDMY
Sequence of Nuclear receptor subfamily 1 group I member 2 (Homo sapiens) (O75469 whole entry, looked up, the tested form may be a part): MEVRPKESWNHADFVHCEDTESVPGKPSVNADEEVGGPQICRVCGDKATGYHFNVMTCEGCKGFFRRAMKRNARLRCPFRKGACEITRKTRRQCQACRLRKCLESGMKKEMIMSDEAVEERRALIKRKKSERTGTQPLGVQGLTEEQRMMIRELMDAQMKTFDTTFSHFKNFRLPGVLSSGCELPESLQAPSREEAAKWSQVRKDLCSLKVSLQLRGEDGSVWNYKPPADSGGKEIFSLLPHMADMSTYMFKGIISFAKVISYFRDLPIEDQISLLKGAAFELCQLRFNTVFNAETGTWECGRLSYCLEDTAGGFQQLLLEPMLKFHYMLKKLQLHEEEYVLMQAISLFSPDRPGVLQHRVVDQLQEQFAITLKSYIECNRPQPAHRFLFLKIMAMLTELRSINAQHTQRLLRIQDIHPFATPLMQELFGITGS
Sequence of Retinoic acid receptor alpha (Homo sapiens) (P10276 whole entry, looked up, the tested form may be a part): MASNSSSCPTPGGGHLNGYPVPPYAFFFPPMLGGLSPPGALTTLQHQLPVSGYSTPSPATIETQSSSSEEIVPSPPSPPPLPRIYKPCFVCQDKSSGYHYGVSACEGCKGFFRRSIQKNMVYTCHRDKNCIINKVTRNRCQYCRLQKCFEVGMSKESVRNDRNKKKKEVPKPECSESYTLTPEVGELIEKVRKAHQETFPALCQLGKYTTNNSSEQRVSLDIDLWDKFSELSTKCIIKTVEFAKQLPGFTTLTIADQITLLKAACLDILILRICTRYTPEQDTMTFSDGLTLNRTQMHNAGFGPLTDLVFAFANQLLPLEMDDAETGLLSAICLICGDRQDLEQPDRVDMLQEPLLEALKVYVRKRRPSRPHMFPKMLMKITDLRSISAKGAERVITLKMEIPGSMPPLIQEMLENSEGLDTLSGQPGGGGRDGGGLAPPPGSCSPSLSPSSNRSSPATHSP
Sequence of human Peroxisome Proliferator-activated Receptor delta (PPARd), PPARD (gene 5467) (Q03181 whole entry, looked up, the tested form may be a part): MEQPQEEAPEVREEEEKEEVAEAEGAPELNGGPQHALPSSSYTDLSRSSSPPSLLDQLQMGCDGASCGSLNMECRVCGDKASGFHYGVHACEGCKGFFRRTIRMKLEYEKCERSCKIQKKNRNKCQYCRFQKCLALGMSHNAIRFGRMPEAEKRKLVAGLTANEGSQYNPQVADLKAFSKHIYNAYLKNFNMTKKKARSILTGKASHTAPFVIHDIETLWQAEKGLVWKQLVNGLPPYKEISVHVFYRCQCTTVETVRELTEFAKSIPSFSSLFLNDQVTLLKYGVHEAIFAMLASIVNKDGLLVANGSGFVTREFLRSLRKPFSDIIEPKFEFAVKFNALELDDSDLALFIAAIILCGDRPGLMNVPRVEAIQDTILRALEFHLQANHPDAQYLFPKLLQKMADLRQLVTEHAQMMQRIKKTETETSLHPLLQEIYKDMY
Sequence of human Retinoic Acid Receptor beta (RARb), RARB (gene 5915) (P10826 whole entry, looked up, the tested form may be a part): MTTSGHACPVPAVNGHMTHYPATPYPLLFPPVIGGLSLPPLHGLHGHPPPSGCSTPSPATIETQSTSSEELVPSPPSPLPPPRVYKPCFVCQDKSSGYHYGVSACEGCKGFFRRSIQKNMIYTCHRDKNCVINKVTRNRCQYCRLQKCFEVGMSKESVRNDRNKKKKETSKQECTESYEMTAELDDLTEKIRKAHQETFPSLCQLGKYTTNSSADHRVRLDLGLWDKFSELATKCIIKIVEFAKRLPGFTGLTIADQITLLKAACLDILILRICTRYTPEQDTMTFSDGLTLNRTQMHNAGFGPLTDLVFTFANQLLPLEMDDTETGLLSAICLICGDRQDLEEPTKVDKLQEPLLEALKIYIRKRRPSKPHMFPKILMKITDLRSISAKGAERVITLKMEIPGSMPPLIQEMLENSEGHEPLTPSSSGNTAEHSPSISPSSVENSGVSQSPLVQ

Take `Cc1c(C(=O)O)c(O)cc2c1C(=O)c1c(O)c([C@@H]3O[C@H](CO)[C@@H](O)[C@H](O)[C@H]3O)c(O)c(O)c1C2=O`: the compound was classed as inactive in assay [1], in assay [2], in [3], in assay [4], in assay [5] and in assay [6]. Further, the outcome in assay [7], in [8], in assay [9], in assay [10], in [11] and in assay [12] was inactive. Also, the outcome in assay [13], in [14] and in [15] was inactive.
For the compound `Cc1ccc(N(C)C)cc1`, the outcome in [2], in [16], in [3], in assay [4], in [5] and in [6] was inactive. Also, the outcome in assay [7], in assay [8], in assay [9], in [17], in assay [11] and in [13] was inactive. Besides, in assay [18], the result was inactive.
As for `C=CCOC(=O)c1ccccc1C(=O)OCC=C`, the call in assay [2], in assay [16], in [4], in assay [5], in assay [7] and in assay [8] was inactive. For the same compound, the outcome in [9], in [10], in assay [11], in [12], in assay [13] and in assay [14] was inactive. For the same compound, the outcome in assay [18] and in assay [15] was inactive. Moreover, the concentration at half-maximal activity (AC50) in assay [3] is 27.2 µM (active).
On to `Cc1cc(=O)[nH]c(=S)[nH]1`, for which the compound was called inactive in [2], in assay [16], in assay [3], in assay [4], in assay [5] and in assay [6]. The result in assay [7], in assay [8], in assay [9], in [17], in assay [11] and in assay [13] was inactive. In addition, the compound was called inactive in assay [15].
In the case of `CC1(C)CC(N=C=O)CC(C)(CN=C=O)C1` (centres undefined), the result in assay [2], in assay [16], in assay [3], in assay [4], in assay [5] and in assay [6] was inactive. Further, the outcome in assay [7], in [8], in assay [9], in assay [11] and in assay [13] was inactive.
Consider `CCCCCCCCCCCCCO`, for which the outcome in assay [2], in assay [4], in assay [5], in [14] and in assay [18] was inactive. Also, the AC50 in assay [3] is 57.4 µM (active); in [6], 33.1 µM (active); in [7], 33.7 µM (active); in [8], 35.6 µM (active); in assay [9], 38.8 µM (active); in assay [10], 24.3 µM (active). Moreover, the figures for the AC50 in assay [11] and in [13] were 37.5 µM (active) and 14.9 µM (active), respectively.
Take `Nc1ccc2c(c1)C(=O)c1ccccc1C2=O`: the outcome in assay [2], in assay [16], in [4], in assay [5], in [6] and in assay [8] was inactive. Besides, the outcome in [9], in assay [11], in assay [19], in assay [13] and in assay [18] was inactive. The AC50 in [3] was 3.98 µM (active); in [7], 6.96 µM (active); in [14], 21 µM (active).
